Assay results: PubChem BioAssay (NCATS)
Results filed as inconclusive are left out. Calls of active or inactive are those of the source. Calls follow the shape of the dose curve; as a rule, active = well fitted curve in the direction sought with a large enough effect; inconclusive = small, poorly fitted or top-dose-only effect, or another doubt; inactive = no such curve, though single readings can be large; an effect the other way counts as inactive or inconclusive.

Columns and labels:
[1] = biological target: ATP-dependent 6-phosphofructokinase (Trypanosoma brucei brucei) (UniProt O15648); assay: qHTS Assay to Find Inhibitors of T. brucei phosphofructokinase: hit validation (AID 492961);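 also: luminescence reports ADP formed as PFK phosphorylates fructose-6-phosphate with ATP; % is scaled to controls: 0 for no effect and ±100 for the full control effect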
ATP-dependent 6-phosphofructokinase (Trypanosoma brucei brucei), sequence (O15648 whole entry, looked up): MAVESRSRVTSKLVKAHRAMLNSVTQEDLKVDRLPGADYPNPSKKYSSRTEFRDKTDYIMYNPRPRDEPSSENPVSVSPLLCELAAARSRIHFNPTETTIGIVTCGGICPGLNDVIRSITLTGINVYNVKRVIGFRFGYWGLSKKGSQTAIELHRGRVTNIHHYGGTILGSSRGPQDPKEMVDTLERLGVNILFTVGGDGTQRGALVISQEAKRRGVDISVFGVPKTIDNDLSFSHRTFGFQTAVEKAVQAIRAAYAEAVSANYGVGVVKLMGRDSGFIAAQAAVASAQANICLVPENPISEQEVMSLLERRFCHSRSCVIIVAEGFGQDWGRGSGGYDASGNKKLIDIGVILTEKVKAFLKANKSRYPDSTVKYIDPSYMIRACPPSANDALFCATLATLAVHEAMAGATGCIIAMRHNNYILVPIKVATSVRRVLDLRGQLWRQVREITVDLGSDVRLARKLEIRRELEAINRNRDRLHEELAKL
How it was run: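 In this biochemical qHTS validation, titrated compounds were tested against 1.25 nM PFK with 0.1 mM ATP and 0.5 mM F6P. Percent activity came from controls lacking or containing enzyme.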

[2] = qHTS profiling for inhibitors of Plasmodium falciparum proliferation (AID 504749);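 also: 0% = DMSO vehicle and full inhibition = artemisinin control; nearly all actives have a fitted effect of over 60% in size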; conditions: P. falciparum in erythrocytes, SYBR Green DNA, 72 h, at 28.7 µM (top of the series)
How it was run: (§1)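 In a 72 h erythrocytic culture (37 C, humidified, 5% CO2) at 2.5% hematocrit and 0.3% starting parasitemia, compounds were tested; SYBR Green I in detergent lysis buffer stained parasite DNA overnight.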

3D7 = assay: as above; conditions: P. falciparum in erythrocytes, SYBR Green DNA, 72 h; series mostly up to 28.7 µM
How it was run: as §1

7G8 = assay: as above; conditions: P. falciparum in erythrocytes, SYBR Green DNA, 72 h; series mostly up to 28.7 µM
How it was run: as §1

AS120 = assay: as above; conditions: P. falciparum in erythrocytes, SYBR Green DNA, 72 h; series mostly up to 28.7 µM
How it was run: as §1

ATS189 = assay: as above; conditions: P. falciparum in erythrocytes, SYBR Green DNA, 72 h; series mostly up to 28.7 µM
How it was run: as §1

CP185 = assay: as above; conditions: P. falciparum in erythrocytes, SYBR Green DNA, 72 h; series mostly up to 28.7 µM
How it was run: as §1

CP191 = assay: as above; conditions: P. falciparum in erythrocytes, SYBR Green DNA, 72 h; series mostly up to 28.7 µM
How it was run: as §1

CP192 = assay: as above; conditions: P. falciparum in erythrocytes, SYBR Green DNA, 72 h; series mostly up to 28.7 µM
How it was run: as §1

CP194 = assay: as above; conditions: P. falciparum in erythrocytes, SYBR Green DNA, 72 h; series mostly up to 28.7 µM
How it was run: as §1

CP201 = assay: as above; conditions: P. falciparum in erythrocytes, SYBR Green DNA, 72 h; series mostly up to 28.7 µM
How it was run: as §1

CP203 = assay: as above; conditions: P. falciparum in erythrocytes, SYBR Green DNA, 72 h; series mostly up to 28.7 µM
How it was run: as §1

CP247 = assay: as above; conditions: P. falciparum in erythrocytes, SYBR Green DNA, 72 h; series mostly up to 28.7 µM
How it was run: as §1

CP286 = assay: as above; conditions: P. falciparum in erythrocytes, SYBR Green DNA, 72 h; series mostly up to 28.7 µM
How it was run: as §1

CP291 = assay: as above; conditions: P. falciparum in erythrocytes, SYBR Green DNA, 72 h; series mostly up to 28.7 µM
How it was run: as §1

P94_40 = assay: as above; conditions: P. falciparum in erythrocytes, SYBR Green DNA, 72 h; series mostly up to 28.7 µM
How it was run: as §1

PC49 = assay: as above; conditions: P. falciparum in erythrocytes, SYBR Green DNA, 72 h; series mostly up to 28.7 µM
How it was run: as §1

TAB109 = assay: as above; conditions: P. falciparum in erythrocytes, SYBR Green DNA, 72 h; series mostly up to 28.7 µM
How it was run: as §1

TAB113 = assay: as above; conditions: P. falciparum in erythrocytes, SYBR Green DNA, 72 h; series mostly up to 28.7 µM
How it was run: as §1

OC[C@@H]1O[C@](CO)(O[C@H]2O[C@H](CO)[C@@H](O)[C@H](O)[C@H]2O)[C@H](O)[C@H]1O
inactive: Potency [1] | activity, negative = inhibition ([2]; parasite line A) -1.62% | activity, negative = inhibition ([2]; parasite line B) 7.05% | Potency (3D7) | Potency (7G8) | Potency (AS120) | Potency (ATS189) | Potency (CP185) | Potency (CP191) | Potency (CP192) | Potency (CP194) | Potency (CP201) | Potency (CP203) | Potency (CP247) | Potency (CP286) | Potency (CP291) | Potency (P94_40) | Potency (PC49) | Potency (TAB109) | Potency (TAB113)

O=C1CC[C@H](C(=O)N[C@@H]2C[C@H]2c2ccccc2)N1
inactive: Potency [1] | activity, negative = inhibition ([2]; parasite line A) 10.5% | activity, negative = inhibition ([2]; parasite line B) 18.1% | Potency (3D7) | Potency (7G8) | Potency (AS120) | Potency (ATS189) | Potency (CP185) | Potency (CP191) | Potency (CP192) | Potency (CP194) | Potency (CP201) | Potency (CP203) | Potency (CP247) | Potency (CP286) | Potency (CP291) | Potency (P94_40) | Potency (PC49) | Potency (TAB109) | Potency (TAB113)

CNC(=O)C(N)CSC(C)C1=C(C)c2cc3[n-]c(cc4nc(cc5[n-]c(cc1n2)c(C)c5CCC(=O)O)C(CCC(=O)O)=C4C)c(C)c3C(C)SCC(N)C(=O)NC.[Fe+2] (stereo not given)
inactive: Potency [1] | activity, negative = inhibition ([2]; parasite line A) 8.98% | activity, negative = inhibition ([2]; parasite line B) -1.36% | Potency (3D7) | Potency (7G8) | Potency (AS120) | Potency (ATS189) | Potency (CP185) | Potency (CP191) | Potency (CP192) | Potency (CP194) | Potency (CP201) | Potency (CP203) | Potency (CP247) | Potency (CP286) | Potency (CP291) | Potency (P94_40) | Potency (PC49) | Potency (TAB109) | Potency (TAB113)

C[C@]12CC[C@@H]3c4ccc(O)cc4CC[C@H]3[C@@H]1C[C@H](O)C2O (stereo not given in full)
inactive: Potency [1] | activity, negative = inhibition ([2]; parasite line A) 7.19% | activity, negative = inhibition ([2]; parasite line B) 12.7% | Potency (3D7) | Potency (7G8) | Potency (AS120) | Potency (ATS189) | Potency (CP185) | Potency (CP191) | Potency (CP192) | Potency (CP194) | Potency (CP201) | Potency (CP203) | Potency (CP247) | Potency (CP286) | Potency (CP291) | Potency (P94_40) | Potency (PC49) | Potency (TAB109) | Potency (TAB113)

Cc1ccc(Nc2ncccc2C(=O)O)cc1C
inactive: Potency [1] | activity, negative = inhibition ([2]; parasite line A) 6.4% | activity, negative = inhibition ([2]; parasite line B) 7.72% | Potency (3D7) | Potency (7G8) | Potency (AS120) | Potency (ATS189) | Potency (CP185) | Potency (CP191) | Potency (CP192) | Potency (CP194) | Potency (CP201) | Potency (CP203) | Potency (CP247) | Potency (CP286) | Potency (CP291) | Potency (P94_40) | Potency (PC49) | Potency (TAB109) | Potency (TAB113)

CCN1CCN(C(=O)NC(C(=O)NC2C(=O)N3C(C(=O)O)=C(CSc4nnnn4C)CSC23)c2ccc(O)cc2)C(=O)C1=O (stereo not given)
inactive: Potency [1] | activity, negative = inhibition ([2]; parasite line A) 1.12% | activity, negative = inhibition ([2]; parasite line B) -9.29% | Potency (3D7) | Potency (7G8) | Potency (AS120) | Potency (ATS189) | Potency (CP185) | Potency (CP191) | Potency (CP192) | Potency (CP194) | Potency (CP201) | Potency (CP203) | Potency (CP247) | Potency (CP286) | Potency (CP291) | Potency (P94_40) | Potency (PC49) | Potency (TAB109) | Potency (TAB113)

CCCCN1CC(O)C(O)C(O)C1CO (stereo not given)
inactive: Potency [1] | activity, negative = inhibition ([2]; parasite line A) 0.477% | activity, negative = inhibition ([2]; parasite line B) 1.06% | Potency (3D7) | Potency (7G8) | Potency (AS120) | Potency (ATS189) | Potency (CP185) | Potency (CP191) | Potency (CP192) | Potency (CP194) | Potency (CP201) | Potency (CP203) | Potency (CP247) | Potency (CP286) | Potency (CP291) | Potency (P94_40) | Potency (PC49) | Potency (TAB109) | Potency (TAB113)

CC[C@@H](C)C(N)C(=O)O (stereo not given in full)
inactive: Potency [1] | activity, negative = inhibition ([2]; parasite line A) 6.94% | activity, negative = inhibition ([2]; parasite line B) 2.73% | Potency (3D7) | Potency (7G8) | Potency (AS120) | Potency (ATS189) | Potency (CP185) | Potency (CP191) | Potency (CP192) | Potency (CP194) | Potency (CP201) | Potency (CP203) | Potency (CP247) | Potency (CP286) | Potency (CP291) | Potency (P94_40) | Potency (PC49) | Potency (TAB109) | Potency (TAB113)

CC(O)C(N)C(=O)O (stereo not given)
inactive: Potency [1] | activity, negative = inhibition ([2]; parasite line A) 4.5% | activity, negative = inhibition ([2]; parasite line B) 11.6% | Potency (3D7) | Potency (7G8) | Potency (AS120) | Potency (ATS189) | Potency (CP185) | Potency (CP191) | Potency (CP192) | Potency (CP194) | Potency (CP201) | Potency (CP203) | Potency (CP247) | Potency (CP286) | Potency (CP291) | Potency (P94_40) | Potency (PC49) | Potency (TAB109) | Potency (TAB113)

CO/N=C(/C(=O)N[C@@H]1C(=O)N2C(C(=O)O)=C(CSc3nc(C)c(CC(=O)O)s3)CS[C@H]12)c1csc(N)n1
inactive: Potency [1] | activity, negative = inhibition ([2]; parasite line A) 5.91% | activity, negative = inhibition ([2]; parasite line B) 4.95% | Potency (3D7) | Potency (7G8) | Potency (AS120) | Potency (ATS189) | Potency (CP185) | Potency (CP191) | Potency (CP192) | Potency (CP194) | Potency (CP201) | Potency (CP203) | Potency (CP247) | Potency (CP286) | Potency (CP291) | Potency (P94_40) | Potency (PC49) | Potency (TAB109) | Potency (TAB113)
